According to PubChem BioAssay:
Values joined by “and” are separate entries in the source; they are usually repeats but may differ in a detail not shown here. Equal values may be shown once. Active and inactive are the calls of the source.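 How the source made its calls, unless noted: active means compounds whose cell count with miR-34 switched on is under 0.7 times the count with it off; inactive means the rest.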

What was measured:
[1] = sensitizers of A549 cells to miR-34 induction, primary screen, imaging, A549 dox-inducible miR-34, nuclei and caspase counts (AID 1347080); conditions: A549 miR-34 inducible, Hoechst nuclei count, 48 h
[2] = survival rescue of mitochondrial mutant cells in low glucose, primary screen, MELAS cybrids, Rieske KO mouse fibroblasts, CellTiter-Glo (AID 1508586;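 active means mean z-score across replicates of 1.96 or higher in either the MELAS or the Rieske mutant cell line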;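 further: z relative to plate mean and SD of compound and empty wells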)
[3] = phospholipid biosynthesis inhibitors in animal cells, primary screen, cell-based, LOPAC library, screen 4 (AID 1347384; call rule not given here); conditions: phospholipid biosynthesis inhibition screen, at 10 µM
[4] = target: NAD(+) hydrolase SARM1 (Homo sapiens) (UniProt Q6SZW1); experiment: SARM1 TIR NADase inhibitors, cell lysate, NAD-Glo luminescence (AID 1508614;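 active means compound whose remaining NAD level is above about 45 nM, limit read from the data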); conditions: SAM-TIR HEK293T lysate NADase, at 1 µM, stronger effect = higher value
Chain of NAD(+) hydrolase SARM1 (Homo sapiens) (Q6SZW1 whole entry, looked up, the tested form may be a part): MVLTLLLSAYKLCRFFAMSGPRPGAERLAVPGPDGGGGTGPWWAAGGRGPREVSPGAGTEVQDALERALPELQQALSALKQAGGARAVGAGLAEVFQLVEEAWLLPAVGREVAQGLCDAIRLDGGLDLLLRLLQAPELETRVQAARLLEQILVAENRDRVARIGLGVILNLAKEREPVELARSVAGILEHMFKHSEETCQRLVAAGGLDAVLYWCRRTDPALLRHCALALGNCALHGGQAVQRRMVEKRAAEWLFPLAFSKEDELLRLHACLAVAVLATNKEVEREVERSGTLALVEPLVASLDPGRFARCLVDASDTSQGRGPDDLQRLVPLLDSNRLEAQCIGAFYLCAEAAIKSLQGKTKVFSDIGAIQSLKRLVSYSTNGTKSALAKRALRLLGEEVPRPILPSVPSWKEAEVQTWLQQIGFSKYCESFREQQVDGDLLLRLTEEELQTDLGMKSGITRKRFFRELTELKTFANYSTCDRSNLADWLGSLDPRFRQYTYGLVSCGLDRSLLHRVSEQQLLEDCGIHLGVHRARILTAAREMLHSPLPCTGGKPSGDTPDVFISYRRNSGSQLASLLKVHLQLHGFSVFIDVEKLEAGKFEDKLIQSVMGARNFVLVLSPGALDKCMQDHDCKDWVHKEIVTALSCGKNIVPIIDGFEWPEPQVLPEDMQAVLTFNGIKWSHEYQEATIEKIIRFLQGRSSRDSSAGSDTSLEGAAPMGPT

[5] = target: Mitogen-activated protein kinase 7 (Homo sapiens) (UniProt Q13164); experiment: ERK5 transactivation activators in reporter cells, primary screen, cell-based, HTS (AID 1508626;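 active means luciferase signal above three times the same-plate solvent-only control wells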;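 further: luciferase driven by Gal4-ERK5 fusion binding five Gal4 sites before minimal TATA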); conditions: HeLa Gal4-ERK5 transactivation, 18 h, at 5 µM, stronger effect = higher value
Chain of Mitogen-activated protein kinase 7 (Homo sapiens) (Q13164 whole entry, looked up, the tested form may be a part): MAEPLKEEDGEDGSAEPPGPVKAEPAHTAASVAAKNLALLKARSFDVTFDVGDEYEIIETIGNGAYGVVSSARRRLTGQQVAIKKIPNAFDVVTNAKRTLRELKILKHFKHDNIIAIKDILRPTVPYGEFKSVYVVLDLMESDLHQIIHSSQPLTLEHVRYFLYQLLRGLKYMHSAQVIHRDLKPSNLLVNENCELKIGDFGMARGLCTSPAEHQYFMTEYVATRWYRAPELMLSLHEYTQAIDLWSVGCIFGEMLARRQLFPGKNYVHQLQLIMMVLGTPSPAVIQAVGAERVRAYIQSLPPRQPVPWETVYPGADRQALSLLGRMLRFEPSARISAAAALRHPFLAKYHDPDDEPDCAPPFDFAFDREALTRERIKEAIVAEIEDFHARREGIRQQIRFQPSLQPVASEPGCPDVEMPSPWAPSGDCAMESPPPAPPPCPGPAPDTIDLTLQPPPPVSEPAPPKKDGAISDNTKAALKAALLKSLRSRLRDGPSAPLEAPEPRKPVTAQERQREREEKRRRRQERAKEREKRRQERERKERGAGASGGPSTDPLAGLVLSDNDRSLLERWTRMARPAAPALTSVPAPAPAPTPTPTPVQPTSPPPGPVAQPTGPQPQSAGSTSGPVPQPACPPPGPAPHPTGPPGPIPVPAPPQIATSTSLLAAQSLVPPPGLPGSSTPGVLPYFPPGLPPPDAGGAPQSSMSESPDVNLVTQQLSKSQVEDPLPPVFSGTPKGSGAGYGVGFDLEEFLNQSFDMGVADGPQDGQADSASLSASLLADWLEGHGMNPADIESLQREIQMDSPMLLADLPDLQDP

[6] = viability rescue of complex I mutant cybrids, primary screen, cell-based, galactose medium, ATP luminescence (AID 1645843;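 active means z-score of at least 1.8 in each of two replicates, scored against plate mean and spread of sample wells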;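 further: positive z means more ATP and so rescue of galactose-driven cybrid death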); conditions: complex I mutant cybrid cells, 72 h, stronger effect = higher value
[7] = stronger effect = lower value, cell number ratio, induced over uninduced
[8] = measured here: relative caspase fold change +Dox/-Dox
[9] = measured here: total cells with miR-34 induction, stronger effect = lower value
[10] = measured here: total cells without miR-34 induction
[11] = MELAS cybrid survival, CellTiter-Glo 48 h, stronger effect = higher value
[12] = Rieske KO mouse fibroblast survival, CellTiter-Glo 72 h

SMILES | fold change [1, 7] | fold change [1, 8] | cell count [1, 9] | cell count [1, 10] | z-score [2, 11] | z-score [2, 12] | outcome [3] | remaining NAD [4] | luciferase signal [5] | z-score [6]
CC[N+](C)(C)Cc1ccccc1Br | 0.896 (inactive) | 1.09 | 8620 | 9630 | 0.582 (inactive) | 0.0274 |  |  |  | 
Cc1nc2sccn2c(=O)c1CCN1CCC(=C(c2ccc(F)cc2)c2ccc(F)cc2)CC1 | 1.04 (inactive) and 0.919 (inactive) and 0.754 (inactive) | 0.73 and 0.904 and 7.37 | 8680 and 6720 and 10000 | 8330 and 7320 and 13300 |  |  | inactive | 10 nM (inactive) | 152 AU (active) | -1.37 (inactive) and -0.82 (inactive)
Cc1c(O)cccc1C(=O)N[C@@H](CSc1ccccc1)[C@H](O)CN1C[C@H]2CCCC[C@H]2C[C@H]1C(=O)NC(C)(C)C | 0.973 (inactive) and 1.07 (inactive) | 1.56 and 1.1 | 1740 and 4590 | 1780 and 4280 | -0.847 (inactive) and 0.17 | 0.453 and 2.01 | inactive |  |  | -1.03 (inactive) and -1.48 (inactive)
NC(Cc1ccc(Cl)cc1)C(=O)O (centres undefined) | 0.993 (inactive) | 1.95 | 10900 | 10900 |  |  | inactive | 10 nM (inactive) |  | 0.25 (inactive)
C[C@]12C[C@H](O)[C@H]3[C@@H](CCC4=CC(=O)CC[C@@]43C)[C@@H]1CC[C@@H]2C(=O)CO | 0.955 (inactive) and 0.755 (inactive) and 0.815 (inactive) | 2.18 and 1.95 and 1.31 | 7560 and 6880 and 7400 | 7920 and 9120 and 9080 | 0.478 (inactive) and -0.124 (inactive) | -0.146 and 0.938 | inactive |  |  | -0.085 (inactive) and -0.065 (inactive)
NCCCC(=O)O | 1.09 (inactive) | 1.86 | 10000 | 9160 |  |  | inactive | 10 nM (inactive) | 56 AU (inactive) | 0.26 (inactive)
CN(C)CC[C@@H](c1ccc(Cl)cc1)c1ccccn1 | 1.01 (inactive) | 1.39 | 9880 | 9740 |  |  | inactive | 10 nM (inactive) | 40 AU (inactive) | -0.155 (inactive)
C[n+]1cc2c3c(ccc2c2ccc4cc5c(cc4c21)OCO5)OCO3 | 0.823 (inactive) and 1.84 (inactive) and 1.11 (inactive) | 0.926 and 0.714 and 1.64 | 552 and 933 and 1830 | 672 and 507 and 1640 |  |  | inactive | 10 nM (inactive) | 84 AU (inactive) | -1.38 (inactive)
COc1ccc(NS(=O)(=O)c2ccc(N)cc2)nn1 | 0.86 (inactive) and 0.96 (inactive) and 0.867 (inactive) | 1.18 and 0.826 and 3.5 | 7560 and 8690 and 11000 | 8780 and 9050 and 12700 | -0.236 (inactive) and -0.537 (inactive) | -0.178 and -1.12 |  | 10 nM (inactive) | 28 AU (inactive) | 
